For 26 compounds, growth results are on record in PubChem BioAssay (NCI).

This is part of a sample that, as a whole, favours compounds with a hit. Of some 83,000 tested, about 20% had one in any assay.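 Interpretation: 100, growth as untreated; towards 0, rising growth inhibition; 0, no net growth; 0 to -100, cell death. Compounds scoring below 10 were considered active.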 Unmarked numbers belong to inactive results. Calls of active or inactive are those of the source.

In this assay the test system is MDA-MB-468 breast. Put plainly: NCI-60 one-dose screen, 48 h (100 = growth as untreated, 0 = no growth, -100 = all killed). Conditions: 10 µM unless noted.
In the case of `CCN(Cc1ccccc1)c1ccc(SC#N)cc1`, the growth is 72.3%.

On to `ON1CCCC1`, for which the growth was 108%.

With `O=C(C(=O)N1CCOCC1)c1ccc(O[C@H]2O[C@H](CO)[C@@H](O)[C@H](O)[C@@H]2O)cc1`, the growth was 97.5%.

In the case of `CCCCCCCCCCNC(=O)CI`, the growth was -40.5% (active).

Take `O=S(=O)(Nc1ccc(I)c(Cl)c1)c1ccc(-c2cnc(C3CC3)o2)cc1`: the growth was -9.49% (active).

For the compound `NC(N)=NCCCCCNc1noc(Cc2c[nH]c3cc(Br)ccc23)n1`, the growth was 1.76% (active).

Turning to `COc1ccc(NC(=O)Nc2ccccc2CNc2nc(Nc3ccc(OCCN4CCCC4)cc3)ncc2Cl)cc1`, the growth was -43.5% (active).

Turning to `CN(C)c1ccc2cc(-c3ccc(Cl)c(Cl)c3)c(N)nc2c1`, the growth was 18.9%.

As for `O=C(NCCN1CCOCC1)OCc1nc2nc(Cl)nc(N3CCOCC3)c2[nH]1`, the growth is 10.1%.

Turning to `CC(C)COC(=O)COC(=O)OCCOCCOC(=O)OCC(=O)OCC(C)C`, the growth was 105%.

Regarding `C=CC(=O)Nc1cccc(Oc2nc(Nc3ccc(N4CCN(C)CC4)cc3)nc3ccsc23)c1`, the growth is -69.1% (active).

For the compound `Nc1ncnc(Nc2ccccc2)n1`, the growth was 108%.

As for `Cn1c(=O)c2[nH]c(Cc3ccc4c(c3)OCO4)nc2n(C)c1=O`, the growth was 106%.

With `C=CCCC(=O)N1C=CC(=O)[C@H](O)[C@@H]1/C=C/c1ccccc1`, the growth is 4.99% [100 µM] (active).

On to `COc1ccc(/C(=C2\O[C@@H]([C@H]3COC(C)(C)O3)[C@H]3OC(C)(C)O[C@@H]23)c2cc(OC)c(OC)c(OC)c2)cc1O`, for which the growth was 96.4%.

In the case of `COc1ccc(-c2nc3c(c(-c4ccccc4)nn3-c3ccccc3)c(-c3ccc(N4CCOCC4)cc3)c2C#N)cc1`, the growth was 97.8%.

On to `O=C1CCCN1C(O)CCN(Cc1ccccc1)Cc1ccc(Cl)cc1` (stereo unspecified), for which the growth was 113%.

As for `CCCCCCOc1ccc(/C=N/Nc2cc(C)nc3ccc(Cl)cc23)cc1`, the growth is -56.7% (active).

Take `CCCCCCN(CCCCCC)c1ccc(/C=C2/SC(=O)N(c3nc(N4CCCC4)nc(N4CCCC4)n3)C2=O)c(C)c1`: the growth was 59%.

As for `CCCCN(C)N=Nc1ccc(C(N)=O)cc1`, the growth is 102%.

In the case of `COC(=O)[C@]12CC[C@@H](C)[C@H](C)[C@@H]1C1=CC[C@@H]3[C@@]4(C)C(C=O)=C[C@@](C)(CO)[C@@H]4[C@H](O)C[C@@]3(C)[C@]1(C)CC2`, the growth is -12% (active).

On to `Cn1cc(-c2nc(-c3c[nH]c4ncccc34)cs2)c2cccnc21`, for which the growth was -6.43% (active).

For the compound `Nc1ccccc1-c1ccc([N+](=O)[O-])cc1`, the growth is 67.5%.

`C=CN(C(=O)N1CCN(c2cc3c(cc2F)c(=O)c(C(=O)O)cn3C2CC2)CC1)c1nc(-c2ccc(Cl)cc2)cs1`: the growth was 76.3%.

With `Cc1c(NC(=O)c2sc3nc4c(cc3c2N)CN(Cc2ccccc2)CC4)cccc1C(F)(F)F`, the growth was -5.77% (active).

For the compound `O=C(CCc1nnc(-c2c(Cl)cccc2Cl)o1)c1nc2ccccc2[nH]1`, the growth is -2.19% (active).
